What was measured:
Assay in all cases: DAPPL (digital affinity profiling via proximity ligation, sequencing); 10 mM Tris-HCl pH 7.5, 50 mM NaCl, 1 mM DTT, 4% glycerol, room temperature, 30 min; GST-TFs on glutathione beads, 16-mer random dsDNA library, 0.1% formaldehyde crosslink after washing; high values mean tight binding
Conditions in all cases: protein: recombinant; tags: N-terminal GST; dsDNA, one strand shown
ETV5 = ETV5 (Homo sapiens, UniProt P41161 1-510)
How it was run: (§1)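 Human transcription factors carrying a GST fusion were produced in yeast, bound to glutathione beads, tagged with DNA barcodes and pooled together with a tag-only sample. Each pool was held with 200 nmole of a random double-stranded 16-mer DNA library in Tris/NaCl/DTT/glycerol buffer for 30 min at room temperature, then washed, crosslinked in 0.1% formaldehyde, proximity-ligated with BsaI/T4 ligase (1 h, 37 °C), PCR-amplified and sequenced on an Illumina NextSeq500. Binding signal is the read frequency of each hexamer for a given factor divided by its frequency in the tag-only sample.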

SPIC = target: T1, SPIC (Homo sapiens, UniProt Q8N5J4 1-248)
T1 sequence: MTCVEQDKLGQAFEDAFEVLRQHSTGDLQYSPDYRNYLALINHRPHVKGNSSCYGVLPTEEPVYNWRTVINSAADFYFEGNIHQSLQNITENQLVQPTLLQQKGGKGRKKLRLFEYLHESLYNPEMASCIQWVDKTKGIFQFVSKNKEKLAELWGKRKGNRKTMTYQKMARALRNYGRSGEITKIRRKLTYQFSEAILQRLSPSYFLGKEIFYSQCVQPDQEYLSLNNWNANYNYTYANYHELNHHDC
How it was run: as §1

ELF4 = ELF4 (Homo sapiens, UniProt Q99607 1-663)
Sequence of ELF4 (Q99607 whole entry): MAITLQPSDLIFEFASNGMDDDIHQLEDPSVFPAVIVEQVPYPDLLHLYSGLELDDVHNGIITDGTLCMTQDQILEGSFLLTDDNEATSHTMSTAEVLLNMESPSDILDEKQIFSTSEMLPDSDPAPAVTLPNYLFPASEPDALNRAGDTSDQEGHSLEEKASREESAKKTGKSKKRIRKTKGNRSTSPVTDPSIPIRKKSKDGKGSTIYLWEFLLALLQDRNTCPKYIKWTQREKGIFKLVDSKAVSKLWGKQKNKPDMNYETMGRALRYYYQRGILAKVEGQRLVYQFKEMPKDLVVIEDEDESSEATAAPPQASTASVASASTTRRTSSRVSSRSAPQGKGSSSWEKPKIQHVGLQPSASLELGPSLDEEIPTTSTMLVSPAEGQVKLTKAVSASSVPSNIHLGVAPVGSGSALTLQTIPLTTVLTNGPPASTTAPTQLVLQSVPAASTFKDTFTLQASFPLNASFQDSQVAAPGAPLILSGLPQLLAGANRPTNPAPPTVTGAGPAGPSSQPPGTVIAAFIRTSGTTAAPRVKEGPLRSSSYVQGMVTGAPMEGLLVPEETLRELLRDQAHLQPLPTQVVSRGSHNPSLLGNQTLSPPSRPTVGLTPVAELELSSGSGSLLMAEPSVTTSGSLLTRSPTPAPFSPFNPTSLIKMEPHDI
How it was run: as §1

ETV1 = ETV1 (Homo sapiens, UniProt P50549 1-477)
Sequence of ETV1 (P50549 whole entry): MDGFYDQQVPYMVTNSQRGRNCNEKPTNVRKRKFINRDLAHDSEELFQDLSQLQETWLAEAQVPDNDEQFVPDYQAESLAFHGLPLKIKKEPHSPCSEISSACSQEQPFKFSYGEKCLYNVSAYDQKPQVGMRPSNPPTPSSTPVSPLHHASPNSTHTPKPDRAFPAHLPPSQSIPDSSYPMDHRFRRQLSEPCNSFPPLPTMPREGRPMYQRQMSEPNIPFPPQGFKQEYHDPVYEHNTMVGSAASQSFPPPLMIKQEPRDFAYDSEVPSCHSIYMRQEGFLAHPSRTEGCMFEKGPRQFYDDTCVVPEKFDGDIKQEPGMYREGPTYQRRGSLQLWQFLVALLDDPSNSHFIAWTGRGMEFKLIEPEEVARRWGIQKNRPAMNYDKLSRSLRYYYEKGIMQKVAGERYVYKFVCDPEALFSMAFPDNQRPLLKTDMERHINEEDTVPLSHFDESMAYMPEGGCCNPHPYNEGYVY
How it was run: as §1

ERF = target: T2, ERF (Homo sapiens, UniProt P50548 1-548)
T2 sequence: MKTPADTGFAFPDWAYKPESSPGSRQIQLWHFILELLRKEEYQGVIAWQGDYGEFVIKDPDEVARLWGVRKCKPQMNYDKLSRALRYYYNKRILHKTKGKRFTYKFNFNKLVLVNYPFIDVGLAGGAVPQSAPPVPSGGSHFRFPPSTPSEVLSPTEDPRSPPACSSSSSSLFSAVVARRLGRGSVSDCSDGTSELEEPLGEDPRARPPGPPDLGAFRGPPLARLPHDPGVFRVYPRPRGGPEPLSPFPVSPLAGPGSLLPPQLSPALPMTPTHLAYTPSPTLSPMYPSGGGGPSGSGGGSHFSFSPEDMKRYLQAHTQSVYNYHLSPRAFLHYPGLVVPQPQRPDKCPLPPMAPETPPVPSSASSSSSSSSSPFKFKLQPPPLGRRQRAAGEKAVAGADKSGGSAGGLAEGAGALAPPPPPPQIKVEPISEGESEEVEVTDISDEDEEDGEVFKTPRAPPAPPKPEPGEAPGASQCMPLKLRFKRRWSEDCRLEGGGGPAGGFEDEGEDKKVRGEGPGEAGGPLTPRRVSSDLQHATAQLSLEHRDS
How it was run: as §1

ETV3L = target: T3, ETV3L (Homo sapiens, UniProt Q6ZN32 1-361)
T3 sequence: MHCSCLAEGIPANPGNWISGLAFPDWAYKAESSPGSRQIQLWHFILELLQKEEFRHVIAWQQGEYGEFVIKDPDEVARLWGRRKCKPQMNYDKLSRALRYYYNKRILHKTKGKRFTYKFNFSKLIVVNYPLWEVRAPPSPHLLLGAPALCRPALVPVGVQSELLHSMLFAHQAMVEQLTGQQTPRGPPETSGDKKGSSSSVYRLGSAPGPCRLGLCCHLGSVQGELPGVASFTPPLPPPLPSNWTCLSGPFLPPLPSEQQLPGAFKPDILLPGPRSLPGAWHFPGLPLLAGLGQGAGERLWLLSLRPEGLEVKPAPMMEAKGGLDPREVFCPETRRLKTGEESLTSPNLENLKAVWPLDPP
How it was run: as §1

ETS2 = target: T4, ETS2 (Homo sapiens, UniProt P15036 1-469)
T4 sequence: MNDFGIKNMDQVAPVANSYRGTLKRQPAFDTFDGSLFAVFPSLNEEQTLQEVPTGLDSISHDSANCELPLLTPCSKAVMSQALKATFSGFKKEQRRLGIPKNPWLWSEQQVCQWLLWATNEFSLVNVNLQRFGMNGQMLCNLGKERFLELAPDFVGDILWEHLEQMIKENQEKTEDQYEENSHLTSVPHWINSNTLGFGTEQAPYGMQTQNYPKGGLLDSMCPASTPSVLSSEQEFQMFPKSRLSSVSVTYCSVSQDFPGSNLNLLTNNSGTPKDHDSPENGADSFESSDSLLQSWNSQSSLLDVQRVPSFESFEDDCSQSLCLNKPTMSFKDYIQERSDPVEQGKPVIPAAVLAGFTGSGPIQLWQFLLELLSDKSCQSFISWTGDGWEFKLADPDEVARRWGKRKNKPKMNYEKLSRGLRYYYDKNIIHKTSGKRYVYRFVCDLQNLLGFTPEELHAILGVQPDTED
How it was run: as §1

SPDEF = target: T5, SPDEF (Homo sapiens, UniProt O95238 1-335)
T5 sequence: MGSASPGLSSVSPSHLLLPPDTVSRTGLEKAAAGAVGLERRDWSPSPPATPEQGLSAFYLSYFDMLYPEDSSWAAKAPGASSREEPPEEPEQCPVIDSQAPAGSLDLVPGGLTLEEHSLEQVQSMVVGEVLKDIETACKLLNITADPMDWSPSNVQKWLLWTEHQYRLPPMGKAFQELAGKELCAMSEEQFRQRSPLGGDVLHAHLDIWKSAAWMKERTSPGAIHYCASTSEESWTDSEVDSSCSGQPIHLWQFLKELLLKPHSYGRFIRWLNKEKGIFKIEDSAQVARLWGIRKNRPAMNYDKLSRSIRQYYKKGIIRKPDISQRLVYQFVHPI
How it was run: as §1

ETV3 = target: T6, ETV3 (Homo sapiens, UniProt P41162-2 1-143)
T6 sequence: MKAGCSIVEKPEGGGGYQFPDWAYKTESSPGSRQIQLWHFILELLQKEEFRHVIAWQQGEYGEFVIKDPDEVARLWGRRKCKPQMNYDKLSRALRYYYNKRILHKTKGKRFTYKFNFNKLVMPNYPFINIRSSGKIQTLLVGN
How it was run: as §1

ETV6 = ETV6 (Homo sapiens, UniProt P41212 1-452)
Sequence of ETV6 (P41212 whole entry): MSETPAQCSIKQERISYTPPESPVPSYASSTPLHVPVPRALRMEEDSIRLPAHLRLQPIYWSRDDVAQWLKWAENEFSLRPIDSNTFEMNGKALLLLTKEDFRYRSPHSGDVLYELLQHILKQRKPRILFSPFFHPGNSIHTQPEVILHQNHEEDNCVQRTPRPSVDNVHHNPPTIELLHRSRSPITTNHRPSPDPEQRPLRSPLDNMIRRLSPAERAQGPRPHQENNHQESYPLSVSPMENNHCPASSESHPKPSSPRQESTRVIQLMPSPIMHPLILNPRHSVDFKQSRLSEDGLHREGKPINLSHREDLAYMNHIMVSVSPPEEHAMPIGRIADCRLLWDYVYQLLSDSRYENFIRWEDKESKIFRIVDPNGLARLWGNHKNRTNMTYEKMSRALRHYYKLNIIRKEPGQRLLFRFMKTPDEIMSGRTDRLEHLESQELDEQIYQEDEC
How it was run: as §1

Sequence of ETV5 (P41161 whole entry, the tested form may be a part): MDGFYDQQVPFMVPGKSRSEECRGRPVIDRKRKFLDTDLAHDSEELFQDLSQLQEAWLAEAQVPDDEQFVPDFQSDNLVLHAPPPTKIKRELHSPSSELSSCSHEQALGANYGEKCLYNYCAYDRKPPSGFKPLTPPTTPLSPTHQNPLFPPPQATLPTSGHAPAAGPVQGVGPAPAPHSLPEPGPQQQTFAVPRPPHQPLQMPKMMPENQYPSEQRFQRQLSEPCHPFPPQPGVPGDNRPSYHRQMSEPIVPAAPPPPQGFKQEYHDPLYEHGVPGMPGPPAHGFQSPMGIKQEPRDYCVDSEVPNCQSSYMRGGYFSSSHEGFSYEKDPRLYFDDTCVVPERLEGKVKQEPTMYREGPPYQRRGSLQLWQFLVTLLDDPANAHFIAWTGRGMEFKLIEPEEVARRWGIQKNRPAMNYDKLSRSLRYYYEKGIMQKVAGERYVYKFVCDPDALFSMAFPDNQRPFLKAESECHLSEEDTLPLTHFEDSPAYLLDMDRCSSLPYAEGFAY

In the case of GCCCAC, the binding signal (ETV5) is reported as 1.16 fold enrichment (6-mer frequency, TF over GST control), the binding signal (SPIC) is reported as 1.13 fold enrichment (6-mer frequency, TF over GST control) and the binding signal (ELF4) is reported as 1.18 fold enrichment (6-mer frequency, TF over GST control). The binding signal (ETV1) was 1 fold enrichment (6-mer frequency, TF over GST control), the binding signal (ERF) was 1.09 fold enrichment (6-mer frequency, TF over GST control) and the binding signal (ETV3L) was 1.04 fold enrichment (6-mer frequency, TF over GST control). The binding signal (ETS2) was 1.04 fold enrichment (6-mer frequency, TF over GST control), the binding signal (SPDEF) was 1.06 fold enrichment (6-mer frequency, TF over GST control) and the binding signal (ETV3) was 1.09 fold enrichment (6-mer frequency, TF over GST control). The binding signal (ETV6) was 1.05 fold enrichment (6-mer frequency, TF over GST control).

— PMC7862700, “An all-to-all approach to the identification of sequence-specific readers for epigenetic DNA modifications on cytosine”
